# Test results published in PubChem BioAssay (NCATS).
# Inconclusive results are not listed. Calls of active or inactive are those of the source. Calls follow the shape of the dose curve; as a rule, active = well fitted activation curve with a large enough effect; inconclusive = small, poorly fitted or top-dose-only effect; inactive = no such curve, though single readings can be large or run the other way. Square brackets hold non-standard residues; d marks the D form. Peptide text beside a SMILES is read from it. ξ: configuration not given here. ξPhe(βξ-Me) = CC(c1ccccc1)C(N)C(=O)O; GABA = NCCCC(=O)O
# Biological target: Cellular tumor antigen p53 (Homo sapiens) (UniProt P04637)
# Experiment: Primary qHTS for small molecule compounds that upregulate eGFP-tagged delta133p53alpha (in N-terminal) cells. (AID 2060322); also: nearly all actives have a fitted effect of over 75% in size;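 as to activation: series mostly up to about 56 µM; 0% = DMSO vehicle and 100% = reference activator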
# Settings: NCI-H358 eGFP-delta133p53alpha fluorescence, 24 h; activation: hits give high values
# Outline: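 NCI-H358 cells pre-induced 24 h with 10 ng/ml doxycycline to express N-terminal eGFP-delta133p53alpha, then dosed 24 h at 37C without doxycycline; fixed, Hoechst-stained, GFP intensity by laser scanning cytometry, normalized to DMSO (0%) and 57.5 uM 5-azacytidine (100%).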
# Potency is read from the fitted curve at half-maximal effect.
# Cellular tumor antigen p53 (Homo sapiens), sequence (P04637 whole entry, looked up): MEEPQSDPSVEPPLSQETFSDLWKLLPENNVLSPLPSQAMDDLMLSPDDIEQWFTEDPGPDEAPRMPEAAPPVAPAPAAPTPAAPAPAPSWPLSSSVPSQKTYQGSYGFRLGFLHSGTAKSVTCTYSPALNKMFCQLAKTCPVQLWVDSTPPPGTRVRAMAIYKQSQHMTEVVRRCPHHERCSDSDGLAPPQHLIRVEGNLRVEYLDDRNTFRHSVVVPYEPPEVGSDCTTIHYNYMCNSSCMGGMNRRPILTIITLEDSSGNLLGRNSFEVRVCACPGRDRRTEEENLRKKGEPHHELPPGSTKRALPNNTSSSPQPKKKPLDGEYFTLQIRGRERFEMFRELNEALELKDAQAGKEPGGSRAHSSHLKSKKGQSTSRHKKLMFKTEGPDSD
Compound,Potency,activation
CCCCNc1ncc(C(=O)NCc2ccc(-n3ccnc3)cc2)c(NC2CCC(O)CC2)n1 (configuration not stated),21.3 µM (active),
O=C(Cc1ccc(-c2ccccc2)cc1)NC1CCC1,,-1% (inactive)
C/C=C(\C)C(=O)OCC1OC(OC2OC(COC(=O)/C(C)=C/C)C(OC3OC(CO)C(OC(=O)/C(C)=C/C)C(OC(=O)/C(C)=C/C)C3O)C(O)C2O)C(O)C(O)C1OC1OC(CO)C(OC(=O)/C(C)=C/C)C(OC(=O)/C(C)=C/C)C1O (configuration not stated),,-19.8% (inactive)
CCOc1ccc(S(=O)(=O)N2CCCCCC2)c2ccccc12,,-13.7% (inactive)
CCNC1(C(N)=O)CN(c2nc(C)nc3c(-c4ccc(Cl)cc4)c(-c4ccccc4Cl)nn23)C1,,-0.333% (inactive)
COc1cc(/C=C/C(=O)OC[C@H]2O[C@@](CO)(O[C@H]3O[C@H](CO)[C@@H](O)[C@H](O)[C@H]3O)[C@@H](OC(=O)/C=C/c3ccc(O)c(OC)c3)[C@@H]2O)ccc1O,,-3.82% (inactive)
OCC1=CC[C@@H]2C=CO[C@@H](O[C@@H]3O[C@H](CO)[C@@H](O)[C@H](O)[C@H]3O)[C@H]12,,-9.92% (inactive)
CC1CCC2(C(=O)OC3OC(CO)C(O)C(O)C3O)CCC3(C(=O)O)C(=CCC4C5(C)CCC(OC6OC(C)C(O)C(O)C6O)C(C)(C)C5CCC43C)C2C1C (configuration not stated),,-10.7% (inactive)
CC1NC(=O)CCCNC(=O)C(Cc2c[nH]c3ccccc23)NC(=O)C(C)NC(=O)C(C(C)C)NC(=O)C(C(C)c2ccccc2)NC(=O)C(C(C)C)NC1=O (stereo not drawn) (cyclo([GABA]AV[ξPhe(βξ-Me)]VAW); configuration not given here),,6.11% (inactive)
C[C@@H]1O[C@@H](O[C@H]2[C@H](OC(=O)[C@]34CCC(C)(C)C[C@H]3C3=CCC5[C@@]6(C)C[C@H](O)[C@H](O[C@@H]7O[C@H](CO)[C@@H](O)[C@H](O)[C@H]7O)[C@@](C)(CO)C6[C@H](O)C[C@@]5(C)[C@]3(C)C[C@H]4O)OC[C@H](O)[C@@H]2O)[C@H](O)[C@H](O)[C@H]1O[C@@H]1OC[C@@H](O)[C@H](O[C@H]2OC[C@](O)(CO)[C@H]2O)[C@H]1O (some centres not stated),,27.7% (inactive)
CC1=C(CO)C2(C)CCCC(C)(C)C2C(O)C1O (configuration not stated),,11.6% (inactive)
CC1=C2C(O)C(=O)OC(c3ccoc3)C2(C)CCC1O (configuration not stated),,-16% (inactive)
C=CC(C)(O)CO[C@@H]1O[C@H](CO)[C@@H](O)[C@H](O)[C@H]1O (some centres not stated),,-16% (inactive)
CC(O)/C=C/C1C(C)C(O[C@@H]2O[C@H](CO)[C@@H](O)[C@H](O)[C@H]2O)C(O)CC1(C)C (some centres not stated),,12.2% (inactive)
C[C@H]1/C=C/C=C/C=C/C=C/C=C/[C@@H](O)[C@H](C(=O)O)[C@H](O)C[C@H](O)CCC[C@H](O)C[C@H](O)C[C@H](O)[C@@H](C)C(=O)O[C@@H]1C,,13.7% (inactive)
CC1OC(OC2C(CO)OC(OCC3OC(OC(=O)C45CCC(C)(C)CC4C4=CCC6C7(C)CCC(OC8OC(CO)C(O)C(OC9OC(CO)C(O)C(O)C9O)C8O)C(C)(C)C7CCC6(C)C4(C)CC5)C(O)C(O)C3O)C(O)C2O)C(O)C(O)C1OC1OC(CO)C(O)C(O)C1O (configuration not stated),,-2.29% (inactive)
CC(=O)N[C@H]1[C@H](O[C@H]2CC[C@@]3(C)C(CC[C@]4(C)C3CC=C3C5CC(C)(C)CC[C@]5(C(=O)O)C(O)C[C@]34C)C2(C)C)O[C@H](CO[C@@H]2O[C@H](C)[C@H](O)[C@H](O)[C@H]2O[C@@H]2OC[C@@H](O)[C@H](O)[C@H]2O)[C@@H](O)[C@@H]1O (some centres not stated),,13.4% (inactive)
COc1ccc(CCc2nc3cc(-c4c(C)noc4C)ccc3n2CC(C)N2CCOCC2)cc1Cl (configuration not stated),,3.67% (inactive)
CC1(C)CCCC2(C)C1CC=C1C(=O)OC(O)C12O (configuration not stated),,-6.11% (inactive)
C=CC1(C)CC(O)C2(CCC3C(C)(C(=O)O)CCCC3(C)C2=O)C1 (configuration not stated),,-2.29% (inactive)
C/C=C(\C)C(=O)O[C@@H]1[C@@H](C)[C@]2(O)[C@@H]3C=C(C)C(=O)[C@H]3CC(CO)=C[C@H]2C2C(C)(C)[C@@]21OC(=O)C(C)CC (some centres not stated),,-1.79% (inactive)
CC(=O)OC[C@]12[C@H](OC(C)=O)[C@H](OC(=O)c3ccccc3)[C@@H]3[C@@H](OC(C)=O)[C@]1(OC3(C)C)[C@H](C)C[C@H](OC(C)=O)[C@@H]2OC(=O)c1ccccc1,,3.05% (inactive)
